{
  "source": "PubChem BioAssay (Tox21)",
  "note": "Unmarked numbers belong to inactive results. Calls of active or inactive are those of the source. Calls come from the whole dose curve; as a rule, active = well fitted curve in the direction sought with a large enough effect in the repeat runs; inconclusive = weak or mixed curves; inactive = flat fitted curve, though single readings scatter.",
  "data": [
    {"experiment": "qHTS assay to test for compound auto fluorescence at 535 nm (green) in HepG2 cells (AID 720675)", "conditions": "green autofluorescence 485/535 nm, 1 h; series mostly up to 91.3 µM", "values": [
      {"molecule": "CC(C(=O)O)c1cccc(Oc2ccccc2)c1", "note": "(stereo not given); note: % is set by controls: 0 for no effect and ±100 for the full control effect", "fluorescence, % of fluorescein control": "0.0036% [at 18.6 µM]"},
      {"molecule": "CCOc1ccc2nc(S(N)(=O)=O)sc2c1", "outcome": "inactive"},
      {"molecule": "CCC(C(=O)NC(=O)NC(C)=O)c1ccccc1", "note": "(stereo not given)", "outcome": "inactive"},
      {"molecule": "CCCCCCC#CC(=O)OC", "outcome": "inactive"},
      {"molecule": "NC(=O)N[C@@H](CCC(=O)O)C(=O)O", "outcome": "inactive"},
      {"molecule": "COc1cc(C(=O)NCc2ccc(OCCN(C)C)cc2)cc(OC)c1OC", "fluorescence, % of fluorescein control": "0.0603% [at 18.6 µM]"},
      {"molecule": "COc1c(N2CCNC(C)C2)c(F)cc2c(=O)c(C(=O)O)cn(C3CC3)c12", "note": "(stereo not given)", "outcome": "inactive"},
      {"molecule": "Cc1ncc(COP(=O)(O)O)c(C=O)c1O", "outcome": "inactive"},
      {"molecule": "C=CCCCCCCCCC(=O)OCC", "outcome": "inactive"},
      {"molecule": "Cc1cccc(C)c1NC(=O)CC12CCCN1CCC2", "outcome": "inactive"},
      {"molecule": "CC[N+](CC)(CC)CCOc1cccc(OCC[N+](CC)(CC)CC)c1OCC[N+](CC)(CC)CC", "outcome": "inactive"},
      {"molecule": "CN(C)C(=O)Oc1ccc[n+](C)c1", "outcome": "inactive"},
      {"molecule": "COc1cc(-c2ccc(=O)[nH]n2)ccc1OC(F)F", "outcome": "inactive"},
      {"molecule": "CCCCc1nc(Cl)c(CO)n1Cc1ccc(-c2ccccc2-c2nn[nH]n2)cc1", "outcome": "inactive"},
      {"molecule": "CO/N=C(\\C(=O)N[C@@H]1C(=O)N2C(C(=O)O)=C(CSc3nc(=O)c(O)nn3C)CS[C@H]12)c1csc(N)n1", "outcome": "inactive"},
      {"molecule": "CCCCCCCCCCOc1cc2c(=O)c(C(=O)OCC)c[nH]c2cc1OCC", "outcome": "inactive"},
      {"molecule": "COc1cc(C)nc(-n2nc(C)cc2OC)n1", "fluorescence, % of fluorescein control": "0.0331% [at 18.6 µM]"},
      {"molecule": "CCN1C=CN(C)C1C", "note": "(stereo not given)", "outcome": "inactive"},
      {"molecule": "C=CCCC(=O)O", "outcome": "inactive"},
      {"molecule": "O=C(O)Cc1csc(-c2ccc(Cl)cc2)n1", "outcome": "inactive"},
      {"molecule": "CC[N+](CC)(CC(=O)Nc1c(C)cccc1C)Cc1ccccc1", "note": "(tested in a mixture with another compound)", "outcome": "inactive"},
      {"molecule": "CCN(Cc1ccccc1)c1ccccc1", "outcome": "inactive"},
      {"molecule": "CCO[Si](OCC)(OCC)c1ccccc1", "outcome": "inactive"},
      {"molecule": "CC1CCC(CO)CC1", "note": "(stereo not given)", "outcome": "inactive"},
      {"molecule": "CCCCCC(C)N", "note": "(stereo not given)", "outcome": "inactive"}
    ]},
    {"experiment": "qHTS assay to test for compound auto fluorescence at 460 nm (blue) in HEK293 cells (AID 720678)", "conditions": "blue autofluorescence 405/460 nm; series mostly up to 91.3 µM", "in_short": "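Auto fluorescence in the blue band was quantified as triamterene equivalency. HEK293 cells were seeded at 2,000/well, dosed after a 4-5 hr attachment, and kept overnight at 37C before the 405/460 nm reading.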", "values": [
      {"molecule": "CC(C(=O)O)c1cccc(Oc2ccccc2)c1", "note": "(stereo not given)", "fluorescence, % of triamterene": "0.0483% [at 18.6 µM]"},
      {"molecule": "CCOc1ccc2nc(S(N)(=O)=O)sc2c1", "outcome": "inactive"},
      {"molecule": "O=C(O)c1cn(C2CC2)c2cc(N3CCNCC3)c(F)cc2c1=O", "fluorescence, % of triamterene": "0.0142% [at 18.6 µM]"},
      {"molecule": "CCC(C(=O)NC(=O)NC(C)=O)c1ccccc1", "note": "(stereo not given)", "outcome": "inactive"},
      {"molecule": "CCCCCCC#CC(=O)OC", "outcome": "inactive"},
      {"molecule": "NC(=O)N[C@@H](CCC(=O)O)C(=O)O", "outcome": "inactive"},
      {"molecule": "COc1cc(C(=O)NCc2ccc(OCCN(C)C)cc2)cc(OC)c1OC", "fluorescence, % of triamterene": "-0.345% [at 18.6 µM]"},
      {"molecule": "C=C(C)C(=O)OCC1CCCO1", "note": "(stereo not given)", "outcome": "inactive"},
      {"molecule": "COc1c(N2CCNC(C)C2)c(F)cc2c(=O)c(C(=O)O)cn(C3CC3)c12", "note": "(stereo not given)", "outcome": "inactive"},
      {"molecule": "O=S(=O)(O)c1cccc2ccccc12", "outcome": "inactive"},
      {"molecule": "NC(CCC(=O)O)C(=O)O", "note": "(stereo not given)", "outcome": "inactive"},
      {"molecule": "CC(=O)NC(=O)c1ccccc1O", "outcome": "inactive"},
      {"molecule": "Cc1ncc(COP(=O)(O)O)c(C=O)c1O", "outcome": "inactive"},
      {"molecule": "O=C1CCCCCCCCCCCCCCO1", "outcome": "inactive"},
      {"molecule": "C=CCCCCCCCCC(=O)OCC", "outcome": "inactive"},
      {"molecule": "Cc1cccc(C)c1NC(=O)CC12CCCN1CCC2", "outcome": "inactive"},
      {"molecule": "CC[N+](CC)(CC)CCOc1cccc(OCC[N+](CC)(CC)CC)c1OCC[N+](CC)(CC)CC", "outcome": "inactive"},
      {"molecule": "CN(C)C(=O)Oc1ccc[n+](C)c1", "outcome": "inactive"},
      {"molecule": "COc1cc(-c2ccc(=O)[nH]n2)ccc1OC(F)F", "outcome": "inactive"},
      {"molecule": "CCCCc1nc(Cl)c(CO)n1Cc1ccc(-c2ccccc2-c2nn[nH]n2)cc1", "outcome": "inactive"},
      {"molecule": "CO/N=C(\\C(=O)N[C@@H]1C(=O)N2C(C(=O)O)=C(CSc3nc(=O)c(O)nn3C)CS[C@H]12)c1csc(N)n1", "outcome": "inactive"},
      {"molecule": "CCCCCCCCCCOc1cc2c(=O)c(C(=O)OCC)c[nH]c2cc1OCC", "outcome": "inactive"},
      {"molecule": "COc1cc(C)nc(-n2nc(C)cc2OC)n1", "fluorescence, % of triamterene": "0.0208% [at 18.6 µM]"},
      {"molecule": "Nc1c2c(nc3c1CCC3)CCCC2", "outcome": "inactive"},
      {"molecule": "CCN1C=CN(C)C1C", "note": "(stereo not given)", "outcome": "inactive"},
      {"molecule": "Cc1ccnc(NS(=O)(=O)c2ccc(N)cc2)n1", "fluorescence, % of triamterene": "0.0233% [at 18.6 µM]"},
      {"molecule": "C=CCCC(=O)O", "outcome": "inactive"},
      {"molecule": "O=C(O)Cc1csc(-c2ccc(Cl)cc2)n1", "outcome": "inactive"},
      {"molecule": "CC[N+](CC)(CC(=O)Nc1c(C)cccc1C)Cc1ccccc1", "note": "(tested in a mixture with another compound)", "outcome": "inactive"},
      {"molecule": "CCN(Cc1ccccc1)c1ccccc1", "outcome": "inactive"},
      {"molecule": "NC(=O)N1c2ccccc2CC(=O)c2ccccc21", "outcome": "inactive"},
      {"molecule": "CN1C(C)(C)CC(O)CC1(C)C", "outcome": "inactive"},
      {"molecule": "CCO[Si](OCC)(OCC)c1ccccc1", "outcome": "inactive"},
      {"molecule": "CC1CCC(CO)CC1", "note": "(stereo not given)", "outcome": "inactive"},
      {"molecule": "CCCCCC(C)N", "note": "(stereo not given)", "outcome": "inactive"}
    ]},
    {"experiment": "qHTS assay to test for compound auto fluorescence at 590 nm (red) in HEK293 cells (AID 720679)", "conditions": "red autofluorescence 540/590 nm; series mostly up to 91.3 µM", "in_short": "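Autofluorescence equivalency to Rose Bengal sodium, 540/590nm, in HEK293 cells exposed overnight to 23 nL compound per well.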", "values": [
      {"molecule": "CC(C(=O)O)c1cccc(Oc2ccccc2)c1", "note": "(stereo not given)", "fluorescence, % of fluorescent control": "-0.0737% [at 18.6 µM]"},
      {"molecule": "CCOc1ccc2nc(S(N)(=O)=O)sc2c1", "outcome": "inactive"},
      {"molecule": "O=C(O)c1cn(C2CC2)c2cc(N3CCNCC3)c(F)cc2c1=O", "fluorescence, % of fluorescent control": "-0.0071% [at 18.6 µM]"},
      {"molecule": "CCC(C(=O)NC(=O)NC(C)=O)c1ccccc1", "note": "(stereo not given)", "outcome": "inactive"},
      {"molecule": "CCCCCCC#CC(=O)OC", "outcome": "inactive"},
      {"molecule": "NC(=O)N[C@@H](CCC(=O)O)C(=O)O", "outcome": "inactive"},
      {"molecule": "COc1cc(C(=O)NCc2ccc(OCCN(C)C)cc2)cc(OC)c1OC", "fluorescence, % of fluorescent control": "-0.334% [at 18.6 µM]"},
      {"molecule": "C=C(C)C(=O)OCC1CCCO1", "note": "(stereo not given)", "outcome": "inactive"},
      {"molecule": "COc1c(N2CCNC(C)C2)c(F)cc2c(=O)c(C(=O)O)cn(C3CC3)c12", "note": "(stereo not given)", "outcome": "inactive"},
      {"molecule": "O=S(=O)(O)c1cccc2ccccc12", "outcome": "inactive"},
      {"molecule": "NC(CCC(=O)O)C(=O)O", "note": "(stereo not given)", "outcome": "inactive"},
      {"molecule": "CC(=O)NC(=O)c1ccccc1O", "outcome": "inactive"},
      {"molecule": "Cc1ncc(COP(=O)(O)O)c(C=O)c1O", "outcome": "inactive"},
      {"molecule": "O=C1CCCCCCCCCCCCCCO1", "outcome": "inactive"},
      {"molecule": "C=CCCCCCCCCC(=O)OCC", "outcome": "inactive"},
      {"molecule": "Cc1cccc(C)c1NC(=O)CC12CCCN1CCC2", "outcome": "inactive"},
      {"molecule": "CC[N+](CC)(CC)CCOc1cccc(OCC[N+](CC)(CC)CC)c1OCC[N+](CC)(CC)CC", "outcome": "inactive"},
      {"molecule": "CN(C)C(=O)Oc1ccc[n+](C)c1", "outcome": "inactive"},
      {"molecule": "COc1cc(-c2ccc(=O)[nH]n2)ccc1OC(F)F", "outcome": "inactive"},
      {"molecule": "CCCCc1nc(Cl)c(CO)n1Cc1ccc(-c2ccccc2-c2nn[nH]n2)cc1", "outcome": "inactive"},
      {"molecule": "CO/N=C(\\C(=O)N[C@@H]1C(=O)N2C(C(=O)O)=C(CSc3nc(=O)c(O)nn3C)CS[C@H]12)c1csc(N)n1", "outcome": "inactive"},
      {"molecule": "CCCCCCCCCCOc1cc2c(=O)c(C(=O)OCC)c[nH]c2cc1OCC", "outcome": "inactive"},
      {"molecule": "COc1cc(C)nc(-n2nc(C)cc2OC)n1", "fluorescence, % of fluorescent control": "-0.0061% [at 18.6 µM]"},
      {"molecule": "Nc1c2c(nc3c1CCC3)CCCC2", "outcome": "inactive"},
      {"molecule": "CCN1C=CN(C)C1C", "note": "(stereo not given)", "outcome": "inactive"},
      {"molecule": "Cc1ccnc(NS(=O)(=O)c2ccc(N)cc2)n1", "fluorescence, % of fluorescent control": "0.0091% [at 18.6 µM]"},
      {"molecule": "C=CCCC(=O)O", "outcome": "inactive"},
      {"molecule": "O=C(O)Cc1csc(-c2ccc(Cl)cc2)n1", "outcome": "inactive"},
      {"molecule": "CC[N+](CC)(CC(=O)Nc1c(C)cccc1C)Cc1ccccc1", "note": "(tested in a mixture with another compound)", "outcome": "inactive"},
      {"molecule": "CCN(Cc1ccccc1)c1ccccc1", "outcome": "inactive"},
      {"molecule": "NC(=O)N1c2ccccc2CC(=O)c2ccccc21", "outcome": "inactive"},
      {"molecule": "CN1C(C)(C)CC(O)CC1(C)C", "outcome": "inactive"},
      {"molecule": "CCO[Si](OCC)(OCC)c1ccccc1", "outcome": "inactive"},
      {"molecule": "CC1CCC(CO)CC1", "note": "(stereo not given)", "outcome": "inactive"},
      {"molecule": "CCCCCC(C)N", "note": "(stereo not given)", "outcome": "inactive"}
    ]}
  ]
}
